One assay deals with MCC-13. The assay is described as follows: qHTS assay to identify novel small-molecules to repurpose for Merkel cell carcinoma treatment (AID 1296009). Note: nearly all actives have a fitted effect of over 60% in size. The settings on record: MCC and control cell lines, CellTiter-Glo viability, 72 h; series mostly up to 46 µM. The gist of the method: (§1)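 Luminescence from CellTiter-Glo, read 10 min after addition at room temperature, reported viability following a 72 hr, 37 degree celsius treatment with NPC or MIPE compounds in titration; values normalized to plate controls.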
On the technique in general: In qHTS, concentration-response curves come from the screen itself.

Another assay concerns MCC-26. The assay is described as above. The settings on record: MCC and control cell lines, CellTiter-Glo viability, 72 h; series mostly up to 46 µM. The gist of the method:
as §1
(ATP-based viability assays read luminescence as a measure of living cells.)

A further assay relates to MKL-1. The assay is described as above. The settings on record: MCC and control cell lines, CellTiter-Glo viability, 72 h; series mostly up to 46 µM. The gist of the method: as §1
For a further assay, the system named is MKL-2. Described as above. The following applies: MCC and control cell lines, CellTiter-Glo viability, 72 h; series mostly up to 46 µM. An outline of the steps: as §1
The subject of a further assay is UISO. Described as above. The following applies: MCC and control cell lines, CellTiter-Glo viability, 72 h; series mostly up to 46 µM. The gist of the method:
as §1

For another assay, the system named is C33A. The assay can be described thus: Primary qHTS to identify gynecologic anti-cancer compounds using libraries of approved drugs and bioactive compounds (AID 1345084). Note: nearly all actives have a fitted effect of over 55% in size. The settings on record: Gynecologic cancer cell panel viability, ATPlite luminescence, 48 h; series mostly up to 57.5 µM. An outline of the steps:
(§2)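 In this quantitative HTS, cell killing is estimated from loss of ATP-dependent luciferase light. Cells see five compound concentrations over a 48 h exposure.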

In the next assay the test system is CAOV3. Described as above. The following applies: Gynecologic cancer cell panel viability, ATPlite luminescence, 48 h; series mostly up to 57.5 µM. An outline of the steps:
as §2

The test system of the next assay is CASKI. The description is as above. The following applies: Gynecologic cancer cell panel viability, ATPlite luminescence, 48 h; series mostly up to 57.5 µM. The gist of the method: as §2
In the next assay the test system is Es-2. Described as above. The settings on record: Gynecologic cancer cell panel viability, ATPlite luminescence, 48 h; series mostly up to 57.5 µM. The gist of the method: as §2
The test system of a further assay is HeLa. The description is as above. The settings on record: Gynecologic cancer cell panel viability, ATPlite luminescence, 48 h; series mostly up to 57.5 µM. An outline of the steps:
as §2

The subject of another assay is Hek293T. The assay is described as above. The following applies: Gynecologic cancer cell panel viability, ATPlite luminescence, 48 h, control line for the selectivity index; series mostly up to 57.5 µM. An outline of the steps: as §2
For the next assay, the system named is JEG-3. Described as above. The settings on record: Gynecologic cancer cell panel viability, ATPlite luminescence, 48 h; series mostly up to 57.5 µM. The gist of the method:
as §2

For the next assay, the system named is OV90. Described as above. The settings on record: Gynecologic cancer cell panel viability, ATPlite luminescence, 48 h; series mostly up to 57.5 µM. The gist of the method: as §2
In another assay the test system is PA-1. Described as above. The settings on record: Gynecologic cancer cell panel viability, ATPlite luminescence, 48 h; series mostly up to 57.5 µM. An outline of the steps: as §2
A further assay has as its system SKOV3. Described as above. The following applies: Gynecologic cancer cell panel viability, ATPlite luminescence, 48 h; series mostly up to 57.5 µM. The gist of the method:
as §2

A further assay relates to Tov-21-G. Described as above. The settings on record: Gynecologic cancer cell panel viability, ATPlite luminescence, 48 h; series mostly up to 57.5 µM. An outline of the steps: as §2
Another assay has as its system WaGa. The assay is described as follows: qHTS assay to identify novel small-molecules to repurpose for Merkel cell carcinoma treatment (AID 1296009). Note: nearly all actives have a fitted effect of over 60% in size. The following applies: MCC and control cell lines, CellTiter-Glo viability, 72 h; series mostly up to 46 µM. The gist of the method:
as §1

Results filed as inconclusive are left out. Activity calls are given as the source filed them. Calls come from the whole dose curve; as a rule, active = well fitted curve in the direction sought with a large enough effect; inconclusive = small, poorly fitted or top-dose-only effect, or another doubt; inactive = no such curve, though single readings can be large; an effect the other way counts as inactive or inconclusive.
Potency is the fitted concentration of half-maximal effect.

For `O=C1[C@H](CC[C@H](O)c2ccc(F)cc2)[C@@H](c2ccc(O)cc2)N1c1ccc(F)cc1`, the Potency entry with MCC-13, with MCC-26, in the assay on MKL-1, in the assay with MKL-2, with UISO and in the assay on C33A was “inactive” each time. Further, the Potency result in the assay with CAOV3, in the assay on CASKI, in the assay with Es-2, with HeLa, with Hek293T and with JEG-3 was “inactive” each time. The Potency result in the assay on OV90, in the assay on PA-1, in the assay on SKOV3 and in the assay with Tov-21-G was “inactive” throughout.

In the case of `CCNC(=O)/C=C/c1cccc(Br)c1`, the Potency result in the assay on MCC-13, in the assay on MKL-1, with MKL-2, in the assay with UISO, in the assay with WaGa and in the assay with C33A was “inactive” in each case. Further, the Potency result with CAOV3, with CASKI, in the assay with Es-2, in the assay on HeLa, in the assay with Hek293T and in the assay on JEG-3 was “inactive” in each case. Further, the Potency entry with OV90, in the assay with PA-1, with SKOV3 and in the assay on Tov-21-G was “inactive” in each case.

As for `C[N+]12CCC(CC1)C(OC(=O)C(O)(c1ccccc1)c1ccccc1)C2` (stereo not drawn), the Potency entry in the assay with MCC-13, in the assay with MKL-1, in the assay with MKL-2, in the assay on UISO, in the assay with WaGa and with C33A was “inactive” in each case. In addition, the Potency result in the assay on CAOV3, with CASKI, in the assay with Es-2, in the assay with HeLa, in the assay on Hek293T and in the assay on JEG-3 was “inactive” each time. Besides, the Potency result with OV90, with PA-1, in the assay on SKOV3 and in the assay on Tov-21-G was “inactive” in each case.

Regarding `OC[C@H]1O[C@@H](Oc2ccc(O)cc2)[C@H](O)[C@@H](O)[C@@H]1O`, the Potency result in the assay on MCC-13, in the assay on MCC-26, in the assay on MKL-1, in the assay on MKL-2, in the assay with UISO and in the assay with C33A was “inactive” throughout. In addition, the Potency entry in the assay on CASKI, with Es-2, in the assay on HeLa, with Hek293T, with JEG-3 and in the assay with OV90 was “inactive” throughout. The Potency entry with PA-1, in the assay with SKOV3 and in the assay with Tov-21-G was “inactive” in each case.

As for `CCCCNc1ccc(C(=O)OCCOCCOCCOCCOCCOCCOCCOCCOCCOC)cc1`, the Potency result with MCC-13, in the assay on MCC-26, with MKL-1, in the assay on MKL-2, in the assay on C33A and in the assay with CAOV3 was “inactive” in each case. For the same compound, the Potency result in the assay with CASKI, in the assay on HeLa, with JEG-3 and in the assay with Tov-21-G was “inactive” throughout.

In the case of `CCN(CC)CCOc1ccc2c(c1)C(=O)c1cc(OCCN(CC)CC)ccc1-2`, the Potency entry in the assay on MCC-26 and with HeLa was “inactive” each time. Further, the Potency with MKL-1 was 13.3 µM (active); in the assay on MKL-2, 2.37 µM (active); in the assay on WaGa it was 15 µM (active); in the assay on C33A it was 17.8 µM (active); with OV90, 12.6 µM (active); in the assay with Tov-21-G, 22.4 µM (active).

Consider `Cc1ccc2c(Br)cc(Br)c(O)c2n1`, for which the Potency with MCC-13 is 16.8 µM (active); in the assay with MKL-2, 5.96 µM (active); in the assay on WaGa, 9.44 µM (active); with C33A it was 20 µM (active); with PA-1 it was 10 µM (active); in the assay with SKOV3 it was 15.8 µM (active). Further, the Potency with Tov-21-G is 17.8 µM (active). The Potency entry with HeLa is “inactive”.

With `Cc1nc(-c2ccc(Cl)cc2)oc1COC(C)(C)C(=O)O`, the Potency entry in the assay on MCC-13, with MKL-1, in the assay with MKL-2, with UISO, with WaGa and with C33A was “inactive” throughout. Besides, the Potency entry in the assay on CASKI, in the assay on Es-2, in the assay with HeLa, in the assay with Hek293T, in the assay on JEG-3 and in the assay with PA-1 was “inactive” each time. In addition, the Potency entry in the assay with SKOV3 and in the assay with Tov-21-G was “inactive” in each case.

(Values after PubChem BioAssay (NCATS).)
